Screening data: PubChem BioAssay, National Center for Advancing Translational Sciences (NCATS)
Only a selection was taken, and hits are over-represented in it overall.
Shiga inhibitor – Shiga toxin inhibition; Vero cells, Shiga toxin protein synthesis inhibition reporter; inhibition, % at 38.7 µM; 290,000 compounds, 9.2% hits; AID 2315; in the data active = inhibition mostly above about 28%, no sharp cut-off; inactive = mostly below about 43%; note: 0% is about no effect
LmPK inh – LmPK (Leishmania mexicana) enzyme inhibition | Q27686 | purified LmPK, Kinase-Glo ATP luminescence, 1 h | Potency, µM (doses to about 57.5 µM), inactives show at the top dose activity change, negative = inhibition, most hits filed as inhibitors | 290,000 compounds, 0.37% hits | AID 1721; note: potency is the fitted concentration of half-maximal effect; % is set by controls: 0 for no effect and ±100 for the full control effect
Target sequence (Q27686 whole entry, looked up): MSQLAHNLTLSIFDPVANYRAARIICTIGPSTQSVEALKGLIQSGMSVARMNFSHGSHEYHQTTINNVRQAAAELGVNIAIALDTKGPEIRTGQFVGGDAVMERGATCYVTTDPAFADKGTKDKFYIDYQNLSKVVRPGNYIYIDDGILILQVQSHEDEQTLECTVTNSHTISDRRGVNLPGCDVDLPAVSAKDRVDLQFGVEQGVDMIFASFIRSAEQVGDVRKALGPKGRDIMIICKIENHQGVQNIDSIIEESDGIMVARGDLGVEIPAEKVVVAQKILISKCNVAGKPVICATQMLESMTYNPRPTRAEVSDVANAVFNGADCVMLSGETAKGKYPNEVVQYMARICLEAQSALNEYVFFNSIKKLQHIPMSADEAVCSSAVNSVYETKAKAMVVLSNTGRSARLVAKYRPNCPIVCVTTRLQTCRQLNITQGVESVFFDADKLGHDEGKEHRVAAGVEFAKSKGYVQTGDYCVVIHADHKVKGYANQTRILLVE
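Screened at intermediate enzyme activity to detect both inhibitors and activators: LmPK at 0.1 nM, with a 0.5 nM enzyme column as activation reference. PEP 0.5 mM, ADP 0.1 mM; ATP detected by luminescence after 1 h.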
TbPYK inhibitor – blocks Trypanosoma brucei pyruvate kinase; Q57TT1; TbPYK enzyme, Kinase-Glo Plus ATP luminescence, 45 min; Potency, µM (series often up to 76.8 µM), for the others: top-dose activity, negative = inhibition, most hits filed as inhibitors; 410,000 compounds, 0.12% hits; AID 624173; note: potency is the fitted concentration of half-maximal effect; % is set by controls: 0 for no effect and ±100 for the full control effect; nearly all actives have a fitted effect of over 50% in size
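In this concentration-response screen, enzyme-free wells defined baseline while DMSO plates tracked drift. Each reaction combined TbPYK, substrate, compound and 130 uM ADP for 45 min at room temperature. Kinase-Glo Plus luminescence gave the signal.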
Cycloheximide cs – affects cycloheximide protein synthesis inhibition readout, counter-screen; cell reporter, cycloheximide protein synthesis inhibition counterscreen; max response, %; AID 2314; 300,000 compounds, 12% hits; in the data active = max response mostly above about 13%, no sharp cut-off; inactive = mostly below about 14%; note: read at 38.3 µM for the half of the compounds with a filed dose; 0% is about no effect
NS1 function inh – inhibitors of influenza NS1 protein function. Potency, µM (top dose mostly 46.1 µM), inactives show at the top dose activity, positive = more growth. 270,000 compounds, 0.4% hits. AID 2326; calls by dose curve; note: potency is the fitted concentration of half-maximal effect; actives are rising curves; nearly all actives have a fitted effect of over 50% in size
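Growth recovery, yeast-based: influenza A NS1 expressed in S. cerevisiae causes slow growth, and suppressors are detected by OD600. The parent strain without NS1 is used as positive control.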
SARS PLpro yeast – inhibitors of SARS-CoV papain-like protease in yeast | S. cerevisiae expressing SARS-CoV PLpro, growth rescue | Potency, µM (doses to about 32.9 µM), inactives show top-dose activity, positive = growth rescue, most hits filed as activators | 330,000 compounds, 0.19% hits; calls by dose curve; note: potency is the fitted concentration of half-maximal effect; 0% is about no effect; nearly all actives have a fitted effect of over 55% in size
An asterisk follows results filed as active. Unless noted, calls come from the whole dose curve; as a rule, active = well fitted curve in the direction sought with a large enough effect; inconclusive = small, poorly fitted or top-dose-only effect, or another doubt; inactive = no such curve, though single readings can be large; an effect the other way counts as inactive or inconclusive.

`Cc1ccc(S(=O)(=O)N2CCCc3cc(NC(=O)c4ccc(Cl)cc4)ccc32)cc1` gave TbPYK inhibitor 4%.
For CN(CC(=O)Nc1ccccc1Br)C(=O)CNC(=O)c1ccc(Oc2ccccc2)cc1 the results were Shiga inhibitor 55*, LmPK inh -5%, TbPYK inhibitor -1%, Cycloheximide cs 60*, NS1 function inh 5% and SARS PLpro yeast 6%.
`CCCC(=O)Nc1ccc2oc(-c3cncc(Br)c3)nc2c1` gave Shiga inhibitor 58*, LmPK inh -19%, TbPYK inhibitor 0%, Cycloheximide cs 48*, NS1 function inh 6% and SARS PLpro yeast 0%.
For CCOc1ccc(NCC(=O)c2ccc(C)cc2)cc1 the results were Shiga inhibitor 63*, LmPK inh 4%, TbPYK inhibitor 4%, Cycloheximide cs 16* and SARS PLpro yeast -1%.
Screening FC(F)(F)c1ccc(-c2noc(-c3ccccc3)c2I)cc1 returned Shiga inhibitor active and Cycloheximide cs 46*.
CCCCN1CC[C@H]2C=CC[C@@H](C(=O)NCCc3ccccc3)[C@H]2C1=O was read as TbPYK inhibitor -6%.
COc1ccccc1N1CCN(C(=O)CN2C(=O)C3CCCCC3C2=O)CC1 (stereo unspecified) was read as Shiga inhibitor 77*, LmPK inh -6%, TbPYK inhibitor 0%, Cycloheximide cs 28*, NS1 function inh 4% and SARS PLpro yeast -1%.
Cn1c(=O)[nH]c(=O)c2c1nc(NCCO)n2CC(O)COc1ccccc1 (stereo unspecified) was read as TbPYK inhibitor 2%.
`O=C(CNCc1ccc(Cl)cc1)Nc1ccc2c(c1)OCCO2` gave Shiga inhibitor 28, LmPK inh -4%, TbPYK inhibitor -4%, Cycloheximide cs 20 and SARS PLpro yeast -4%.
O=C1CCCC(O)=C1N=Nc1ccc2c(c1)OCO2 was read as Shiga inhibitor 48*, LmPK inh inconclusive, TbPYK inhibitor -7%, Cycloheximide cs 76*, NS1 function inh 1% and SARS PLpro yeast 3%.
CN(C)CCCNc1oc(-c2ccc(Cl)cc2)nc1C#N was read as Shiga inhibitor 27, LmPK inh 0%, TbPYK inhibitor -5%, Cycloheximide cs 13, NS1 function inh 1% and SARS PLpro yeast 2%.
Screening COc1ccccc1C(=O)NCCC(=O)NCCCSc1ccccc1 returned TbPYK inhibitor -1% and SARS PLpro yeast 2%.
For C=CCOc1c(CNc2cccc(C(=O)O)c2)cccc1OCC the results were Shiga inhibitor 13, LmPK inh 2%, TbPYK inhibitor 2%, Cycloheximide cs 13, NS1 function inh -43% and SARS PLpro yeast -2%.
c1ccc(CCn2cnc3ccccc32)cc1 was read as Shiga inhibitor 25, LmPK inh -2%, TbPYK inhibitor -14%, Cycloheximide cs 29* and SARS PLpro yeast 2%.
Screening COc1ccc(S(=O)(=O)N2CCOCC2)cc1NC(=O)CN1C(=O)NC2(CCC(C)CC2)C1=O (stereo unspecified) returned TbPYK inhibitor -2%.
`C/C(CC(=O)Nc1ccccc1C)=N\NC(=O)Cc1csc(N)n1` gave Shiga inhibitor 62*, LmPK inh -4%, TbPYK inhibitor -8%, Cycloheximide cs 41*, NS1 function inh 23% and SARS PLpro yeast 7%.
Screening O=C(CNCc1ccccc1)Nc1ccc(Cl)cc1 returned Shiga inhibitor 79*, LmPK inh 4%, TbPYK inhibitor 1%, Cycloheximide cs 28*, NS1 function inh -8% and SARS PLpro yeast -1%.
For O=C(Nc1ccccn1)c1ccc(NC(=O)c2ccco2)cc1 the results were Shiga inhibitor 71*, LmPK inh -24%, TbPYK inhibitor -11%, Cycloheximide cs 40*, NS1 function inh -88% and SARS PLpro yeast -11%.
`Cc1ccc(O)c(CO)n1` gave Shiga inhibitor -6, LmPK inh -1%, TbPYK inhibitor -4%, Cycloheximide cs -2, NS1 function inh 6% and SARS PLpro yeast 1%.
`O=C(NCCN1CCOCC1)c1cc(-c2ccco2)on1` gave Shiga inhibitor 31*, LmPK inh -3%, TbPYK inhibitor 6%, Cycloheximide cs 11, NS1 function inh -4% and SARS PLpro yeast 2%.
O=C(NCc1ccco1)c1ccc2ccccc2n1 was read as Shiga inhibitor -4, LmPK inh -2%, TbPYK inhibitor -6%, Cycloheximide cs -2, NS1 function inh -57% and SARS PLpro yeast -4%.
Screening Cc1cccc(/C=N\NC(=O)c2sccc2-n2cccc2)c1 returned Shiga inhibitor 114*, LmPK inh 2%, TbPYK inhibitor -1%, Cycloheximide cs 65*, NS1 function inh -2% and SARS PLpro yeast 4%.
Screening O=C(NCc1ccc(F)cc1F)[C@@H]1CCCN1C(=O)[C@@H]1CCCN1C(=O)c1ccccc1 returned TbPYK inhibitor 1%.
For O=C(CNC(=O)c1ccccc1Cl)c1ccccc1 the results were Shiga inhibitor 65*, LmPK inh -9%, TbPYK inhibitor -5%, Cycloheximide cs 50*, NS1 function inh 16% and SARS PLpro yeast -3%.
Screening O=C(Nc1nc2ccc([N+](=O)[O-])cc2s1)c1c(F)cccc1F returned Shiga inhibitor 17, LmPK inh 4%, TbPYK inhibitor 3%, Cycloheximide cs 3, NS1 function inh -1% and SARS PLpro yeast 0%.
CC(C)c1ccc(OCc2cccc(C(=O)N/N=C/c3cccnc3)c2)cc1 was read as Shiga inhibitor 164*, LmPK inh 1%, TbPYK inhibitor 3%, Cycloheximide cs 133*, NS1 function inh 11% and SARS PLpro yeast -5%.
